DT40 TDP1 no CPT – qHTS for Inhibitors of human tyrosyl-DNA phosphodiesterase 1 (TDP1): qHTS in cells in absence of CPT | DT40 Tdp1-/- hTDP1 cells, no CPT, ATP luminescence, 48 h | Potency, µM (titrated, usually from 46.2 µM), for the others: top-dose activity change, negative = growth inhibition, most hits filed as inhibitors | 420,000 compounds, 15% hits | AID 686978, 2013; also: potency is read from the fitted curve at half-maximal effect; nearly all actives have a fitted effect of over 55% in size
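DT40 Tdp1-/-;hTDP1 cells, no CPT (DMSO vehicle only), 400 cells/well; compounds pin-transferred; ≥48 hr, 37 °C; CellTiter-Glo 30 min RT dark, luminescence read.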
IL-1B inflam inh – qHTS for Inhibitors of Inflammasome Signaling: IL-1-beta AlphaLISA Primary Screen. 360,000 compounds, 4.7% hits. THP-1 LPS/ATP IL-1B secretion, AlphaLISA, 16 h; stronger effect = lower value. activity change, % at 57.5 µM; in the data active = activity change below about -50%; inconclusive = mostly about -30% to -49%
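THP-1 cells pretreated 1 hr with compounds (up to 57.5 uM final), then stimulated with LPS (250 ng/mL final) plus ATP (1.25 mM final); secreted IL-1B measured by AlphaLISA after 16 hr, decreased signal indicating inhibition.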
ELG1 repair inh – qHTS screen for small molecules that inhibit ELG1-dependent DNA repair in human embryonic kidney (HEK293T) cells expressing luciferase-tagged ELG1; HEK293T ELG1-luciferase reporter, luminescence, 16 h; DNA damage induced by 5-fluorouridine; Potency, µM (doses to about 46.1 µM), inactives show top-dose activity change, negative = inhibition, usual class: inhibitors; 330,000 compounds, 2.3% hits; AID 504467, 2011; also: potency is read from the fitted curve at half-maximal effect; nearly all actives have a fitted effect of over 55% in size
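Step one: seed 2,000 cells per well. Step two: pin-transfer compound or DMSO alongside 5-fluorouridine. Step three: incubate 16 hr, 37 °C, 5% CO2. Step four: add ONE-Glo, wait 30 min, read luminescence.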
HT1080-NT tox – qHTS for induction of synthetic lethality in tumor cells producing 2HG: qHTS for the HT-1080-NT fibrosarcoma cell line | AID 686970, 2013 | Potency, µM (doses to about 46.1 µM), for the others: at the highest dose activity, negative = less viability, usual class: cytotoxic | HT-1080-NT fibrosarcoma viability, CellTiter-Glo ATP luminescence, 48 h | 360,000 compounds, 1.6% hits;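 also: NT is the 2HG producing partner of a matched IDH1 knockdown line; potency is read from the fitted curve at half-maximal effect; 0% = DMSO-treated cells and -100% = media-only wells without cells; nearly all actives have a fitted effect of over 55% in size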
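Fibrosarcoma NT cells, 750 per well in 5% FBS RPMI, were exposed to compound for 48 hours. Viability: CellTiter-Glo luminescence.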
TDP1 cell CPT – qHTS for Inhibitors of human tyrosyl-DNA phosphodiesterase 1 (TDP1): qHTS in cells in presence of CPT; chicken DT40 Tdp1-/-;hTDP1 cells + 20 nM CPT, ATP luminescence, 48 h; Potency, µM (series often up to 46.2 µM), for inactives: top-dose activity change, negative = growth inhibition, actives largely listed as inhibitors; 420,000 compounds, 12% hits; also: potency is read from the fitted curve at half-maximal effect; nearly all actives have a fitted effect of over 55% in size
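Chicken DT40 Tdp1-/- cells stably complemented with human TDP1 were seeded at 400 cells/well in medium containing 20 nM camptothecin, exposed to pin-transferred compounds, and grown at 37 °C for at least 48 hr. Viability was read as ATP luminescence.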
HT1080 IDH1KD tx – qHTS for induction of synthetic lethality in tumor cells producing 2HG: qHTS for the HT-1080-IDH1KD cell line | Potency, µM (series often up to 46.1 µM), without a hit: top-dose activity, negative = toxicity, usual class: cytotoxic | AID 686971, 2013 | HT-1080 IDH1 knockdown viability, ATP luminescence, 48 h | 360,000 compounds, 2% hits;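 also: potency is read from the fitted curve at half-maximal effect; 0% = DMSO wells and -100% = cell-free medium wells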
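Using the IDH1-knockdown HT-1080 line run in the same batch and compound series as the NT line, viability after 48 h at 37 °C was determined by CellTiter-Glo luminescence and expressed as % activity.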
Starred values were filed as active, the others as inactive; ? = inconclusive; · = no result given; [ ] = dose if it differs, or a comment. Sampled rows, rich in hits. Any-hit rate of the full collection: about 19%. Unless noted, calls follow the shape of the dose curve; as a rule, active = well fitted curve in the direction sought with a large enough effect; inconclusive = small, poorly fitted or top-dose-only effect, or another doubt; inactive = no such curve, though single readings can be large; an effect the other way counts as inactive or inconclusive. Unless noted, % is scaled to controls: 0 for no effect and ±100 for the full control effect.

SMILES | DT40 TDP1 no CPT | IL-1B inflam inh | ELG1 repair inh | HT1080-NT tox | TDP1 cell CPT | HT1080 IDH1KD tx
COc1cn(-c2ccccc2)nc1C(=O)Nc1ccc(C)cc1Cl | ? | -13 | -9% | -10% | -6% | -23%
CCN(Cc1ccccc1)C(=O)c1cccc(S(=O)(=O)N2CCN(c3ccc(F)cc3)CC2)c1 | 16µM* | -26 | ? | -7% | 18µM* | -11%
CCCCCCCCN1C(=O)[C@H](CC(=O)N2CCOCC2)C[C@@]2(C(=O)OCC)CCCC=C12 | 9.2µM* | -25 | · | ? | 12µM* | ?
CCOC(=O)C1=CCN(S(=O)(=O)c2ccccc2Br)C1c1cccc(F)c1 (stereo not given) | ? | 15 | · | -27% | ? | -29%
CCOc1ccc(-c2onc(C(F)(F)F)c2-c2cscn2)c(O)c1 | ? | -2 | ? | -27% | 11µM* | ?
Cc1cccc(Oc2nc3c(c(=O)n(C)c(=O)n3C)n2C)c1 | -4% | 20 | ? | 0% | 10% | 9%
CCc1nc2ccccc2c(C(=O)OCC(=O)Nc2ccc(S(=O)(=O)N3CCOCC3)cc2)c1C | ? | -1 | 18µM* | ? | 14µM* | ?
CCOC(=O)c1c(NC(=O)c2noc3c2CC(C(C)(C)C)CC3)sc2c1CCCC2 (stereo not given) | -6% | · | · | · | -14% | ·
CC1(C(=O)NS(=O)(=O)C2CC2)CCCN(C(=O)c2c(F)cccc2F)C1 (stereo not given) | 4.6µM* | -12 | · | 12% | 5.2µM* | 7%
O=C(Oc1ccc(-c2nnco2)cc1)N(c1ccccc1)c1ccccc1 | ? | -79* | -2% | -2% | ? | -8%
Cc1ccc(NC(=O)C2CCN(c3nnc(C)c4c(C)n(-c5ccccc5)nc34)CC2)c(Cl)c1 | ? | · | · | · | 13µM* | ·
Cc1noc(C)c1COc1ccccc1C(=O)N1CCN(S(=O)(=O)c2ccccc2Br)CC1 | 21µM* | 27 | · | -13% | 16µM* | 0%
Cc1cc(Br)cn2c(Cc3ccccc3)c(-c3ccccc3)nc12 | ? | 38 | · | -9% | 29µM* | -12%
CCc1cc(C(=O)N/N=C/c2ccc(O)cc2)c2ccccc2n1 | 8.2µM* | 21 | -14% | ? | -27% | ?
CCOc1ccccc1C(=O)NCc1ccc2c(c1)CCN2C(C)=O | 1.6µM* | · | · | · | 0.92µM* | ·
CCN(c1ccccc1)S(=O)(=O)c1ccc(C(=O)Nc2cccc(NC(C)=O)c2)cc1 | -21% | 0 | ? | -5% | ? | -6%
COc1ccc(-n2nc(C(=O)Nc3ccc(Br)cc3C)c3c4ccccc4n(C)c3c2=O)cc1 | -10% | · | · | · | -8% | ·
CC(Oc1ccc(Br)cc1Br)C(=O)Nc1cccnc1Cl (stereo not given) | -3% | 8 | 16% | -16% | 1% | -7%
CCN(CC)c1ccc(/C=C(/C#N)c2nc3ccccc3[nH]2)c(OC(C)C)c1 | 12µM* | 3 | ? | ? | 18µM* | ?
CC(=O)c1ccc(N2CCN(C(=O)CCCCn3c(=O)[nH]c4ccsc4c3=O)CC2)cc1 | 23µM* | · | · | · | 13µM* | ·
COc1cc(C(=O)Nc2ccc(-c3nc4ccccc4o3)c(O)c2)cc(OC)c1OC | -13% | · | · | · | 6% | ·
